Screening data (PubChem BioAssay)
Only some compounds are listed: those with a hit (about 1.9% of all), similar ones and a draw of the others.
Menin MLL FP TR – qHTS Assay for Inhibitors Targeting the Menin-MLL Interaction in MLL Related Leukemias: Competition With Texas Red Labeled MLL-derived Mutant Peptide; hit rate 0.23% among 270,000; Menin + Texas Red MLL mutant peptide, fluorescence polarization; AID 1768, 2009; Potency, µM (doses to about 61.6 µM), hits mostly inhibitors; active = well fitted inhibition curve with a large enough effect in the polarisation, with a control signal flat, not every such curve was filed as active; inconclusive = small, poorly fitted or top-dose-only effect, or effect the other way, or a change in a side signal; inactive = no such curve, though single readings can be large or run the other way; the % refers to the polarisation
ClpP mod – qHTS Assay for Activators of ClpP; purified B. subtilis ClpP, FRET peptide cleavage, 20 min; Potency, µM (doses to about 57.5 µM); hit rate 1.9% among 340,000; AID 651965, 2013; active = well fitted falling curve with a large enough effect; inconclusive = small, poorly fitted or top-dose-only effect; inactive = no such curve, though single readings can be large or run the other way; note: the source files actives as falling curves though it sought activators and does not explain the sign; nearly all actives have a fitted effect of over 65% in size
Target sequence (P80244 whole entry, looked up): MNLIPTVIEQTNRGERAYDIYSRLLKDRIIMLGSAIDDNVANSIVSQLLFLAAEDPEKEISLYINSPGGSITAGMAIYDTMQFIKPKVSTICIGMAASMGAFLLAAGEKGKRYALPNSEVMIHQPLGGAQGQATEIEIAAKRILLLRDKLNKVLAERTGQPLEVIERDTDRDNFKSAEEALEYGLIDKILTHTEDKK
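Purified B. subtilis ClpP, 10 microg/mL final in Tris/HCl pH8 with KCl, BSA, glycerol and Tween-20, cleaved an Abz/nitrotyrosine-quenched decapeptide. Fluorescence (ex 320, em 430) was read at 0 and 20 min at room temperature. Delta was normalized to 5.8 microM ADEP and DMSO/no-enzyme controls.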
Menin-MLL FL inh – qHTS Assay for Inhibitors Targeting the Menin-MLL Interaction in MLL Related Leukemias: Competition With Fluorescein Labeled MLL-derived Peptide | Fluorescence polarization, fluorescein-MLL peptide displacement from menin | FP activity change, % at 61.4 µM | 290,000 tested, under 10 active; active = well fitted curve in the direction sought with a large enough effect in the polarisation, not every such curve was filed as active; inconclusive = small, poorly fitted or top-dose-only effect, or effect the other way, or a change in a side signal; inactive = no such curve, though single readings can be large or run the other way; the % refers to the polarisation
Epigenetic derep – Quantitative High-Throughput Screen for Regulators of Epigenetic Control; murine LDR cells, GFP reporter derepression, 30 h; Potency, µM (doses to about 53.9 µM), actives largely listed as activators; hit rate 0.2% among 280,000; AID 1865, 2009; active = well fitted activation curve with a large enough effect; inconclusive = small, poorly fitted or top-dose-only effect; note: nearly all actives have a fitted effect of over 60% in size
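Derepression of a silenced CMV-GFP reporter in murine LDR cells is scored by enumerating GFP-positive cells with a laser-scanning microplate cytometer after 30 hours of treatment at 37 C.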
CXXC DNA block – qHTS Fluorescence Polarization Assay for Inhibitors of MLL CXXC domain - DNA interaction | hit rate 0.037% among 290,000 | MLL-CXXC / FITC-HOXA9 DNA fluorescence polarization | Potency, µM (series often up to 115 µM), actives largely listed as inhibitors | Histone-lysine N-methyltransferase 2A (Homo sapiens), Q03164 | AID 2662, 2010; active = well fitted inhibition curve with a large enough effect in the polarisation, with a control signal flat, not every such curve was filed as active; inconclusive = small, poorly fitted or top-dose-only effect, or effect the other way, or a change in a side signal; inactive = no such curve, though single readings can be large or run the other way; the % refers to the polarisation
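Fluorescence polarization: 7 uM MLL-CXXC (stock) preincubated 5 min with compounds, then 50 nM fluorescein-HOX-A9 DNA (stock) added; 30 min ambient. Buffer 50 mM Tris-HCl pH 7.5, 50 mM NaCl, 1 mM DTT, 0.05% BSA.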
PINK1 modulator – A Quantitative High throughput Screen to Identify Chemical Modulators of PINK1 Expression. Potency, µM (titrated, usually from 76.6 µM), actives largely listed as activators. PINK1 immunofluorescence, high-content cytometry, 24 h. hit rate 0.2% among 410,000; active = well fitted activation curve with a large enough effect; inconclusive = small, poorly fitted or top-dose-only effect; cell line not stated here; note: nearly all actives have a fitted effect of over 65% in size
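Stable cell line, 250 cells/well, 12 h attachment; compounds pinned at 5 concentrations, 24 h; CCCP control. Fixed with nuclear dye, primary antibodies 12 h at 10 degrees C, secondary plus cell stain; laser-scanning cytometer read.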
A number is an active result; . = inactive; ? = inconclusive; / = no result shown; ! = not active in a repeat.

SMILES	Menin MLL FP TR	ClpP mod	Menin-MLL FL inh	Epigenetic derep	CXXC DNA block	PINK1 modulator
CCCC(=O)Nc1nnc(-c2cccc(OCC)c2)s1	.	28.2µM	.	.	.	.
Nc1nnc(-c2cc3ccccc3oc2=O)s1	.	25.1µM	.	.	.	.
COC(=O)c1cc(NC(=O)c2c(Cl)nc3sccn23)cc(C(=O)OC)c1	.	.	.	.	.	.
Nc1nnc(SCC(=O)NCCOc2ccccc2)s1	.	25.1µM	.	.	.	.
Cc1ccc(Nc2nc(-c3ccc(S(=O)(=O)N4CCCC4)cc3)cs2)cc1C	?	?	.	.	.	.
CCc1ccc(-c2nc(SCC(=O)NCCOC)c(-c3ccc(C)cc3)[nH]2)cc1	/	28µM	/	.	/	.
CC(C)CNc1ncnc2c1sc1nc(N3CCOCC3)c3c(c12)CC(C)(C)OC3	.	6.3µM	.	.	.	.
O=C(Nc1c2c(nn1-c1ccc(Cl)cc1)CS(=O)(=O)C2)c1ccc2c(c1)OCO2	.	.	.	.	.	.
O=C(Nc1c2c(nn1-c1ccc(Cl)cc1)CS(=O)(=O)C2)c1ccc(Br)cc1	/	.	/	.	/	31.6µM
CC(NC(=S)NCCc1ccccc1)C(c1cccs1)N1CCN(Cc2ccccc2)CC1 (stereo unspecified)	.	.	.	.	.	16µM
CN(CCO)C(=O)c1cn(C2CCCN(Cc3ccc(C(F)(F)F)cc3)C2)nn1 (stereo unspecified)	/	/	/	/	/	.
NC(=O)C1CCN(C(=O)c2cccc(S(=O)(=O)N3CCc4ccccc4C3)c2)CC1	.	/	.	.	.	.
O=C(c1cccn2c(=O)c3cc(Cl)ccc3nc12)N1CCOCC1	.	18µM	.	.	.	?
COc1ccc2c(c1)c1nc3ccccc3nc1n2CCn1c(=O)oc2ccccc21	.	.	.	.	?	4µM
C=CCn1c(-c2ccc(C)cc2)nc2ccccc21	.	7.1µM	.	.	.	.
O=C(COC(=O)c1cc(-c2cccs2)nc2ccccc12)NCc1ccco1	?	?	.	.	.	.
N=C1/C(=C/c2cccs2)C(=O)N=C2SN=C(SCc3ccccc3)N12	?	.	.	.	?	?
Cc1cc(C)c(S(=O)(=O)N2CCCCC2CCNC(=O)C(=O)NCc2ccco2)c(C)c1 (stereo unspecified)	/	14µM	/	/	/	.
Cc1cc(C(=O)Nc2cccc(-c3nc(CNC(=O)c4ccccc4C(F)(F)F)c(C)o3)c2)c(C)o1	/	/	/	/	/	.
CCCCn1c(NC(=O)c2ccco2)c(S(=O)(=O)c2ccc(C)cc2)c2nc3ccccc3nc21	.	/	?	.	.	.
Nc1c2c(nc3ccc(Br)cc13)N(C1CCCCC1)CC2	.	/	.	.	?	/
CN(CCOc1ccccc1)C(=O)C1CCN(C(=O)c2ccc(F)cc2)CC1	/	22µM	/	/	.	.
CN(C)CCCNC(=O)C(=O)Nc1cc2c3c(c1)CCC(=O)N3CCC2	.	.	.	/	.	.
CCc1ccc(N2C(=O)C3NN=C(C(=O)OCc4ccccc4)C3C2=O)cc1 (stereo unspecified)	.	.	.	.	.	.
CC(C)c1ccc(C2NC(=O)NC3=C2CCc2ccccc23)cc1 (stereo unspecified)	?	28.2µM	.	.	.	.
SMILES	Menin MLL FP TR	ClpP mod	Menin-MLL FL inh	Epigenetic derep	CXXC DNA block	PINK1 modulator
Cc1ncc2c(c1CNC(=O)c1ccccc1F)CCN(C(=O)c1ccc3c(c1)OCCO3)C2	/	/	/	/	/	.
COCCn1c(=N)c(C(=O)NCc2ccco2)cc2c(=O)n3ccccc3nc21	.	28.2µM	.	.	.	.
COc1ccc(C2C(C#N)=C(N)Oc3cc(C)n(Cc4ccncc4)c(=O)c32)cc1 (stereo unspecified)	.	.	.	.	.	.
Cn1nc(C(=O)N2CCN(c3ccc([N+](=O)[O-])cc3)CC2)c2c1-c1ccccc1S(=O)(=O)C2	25µM	.	.	/	.	.
CCCCn1cc(S(=O)(=O)c2ccc(CC)cc2)c(=O)c2cc(F)c(N3CCCC(C)C3)cc21 (stereo unspecified)	/	15.8µM	/	.	/	.
CC(=O)c1c(N2CCN(c3ccc(F)cc3)CC2)nc(=S)n(Cc2ccccc2)c1C	.	25µM	.	?	.	.
O=[N+]([O-])c1ccc(OCC2CC(c3ccccc3)=NO2)cc1 (stereo unspecified)	/	/	.	.	.	.
O=C(COc1ccc2ccc(=O)oc2c1)Nc1nccs1	.	.	.	/	.	.
Cc1noc(-c2ccccc2OCC(=O)Nc2ccccc2[N+](=O)[O-])n1	/	.	/	.	/	.
Cc1cnc(-n2ncc(C(=O)NCc3ccncc3)c2C(C)C)nc1-c1ccc(F)cc1	/	/	/	/	/	.
C=C1C=C(C(F)F)n2ncc(C(=O)N3CCN(c4ccccc4)CC3)c2N1	/	.	/	/	/	.
CCc1ccc(NC(=O)CSc2nnc(-c3ccccc3)n2C)cc1	/	.	/	/	/	.
O=C1c2ccccc2NC(c2ccc(Cl)cc2Cl)N1Cc1ccccc1 (stereo unspecified)	.	31.6µM	.	.	.	.
CN1C=CC2=C(C#N)C(N)C(C#N)(C#N)C(c3ccccc3)C2C1 (stereo unspecified)	.	28µM	?	.	.	11µM
CC1(C)CC(=O)c2cc(C(=O)Nc3ccccc3)c(=O)[nH]c2C1	/	.	/	/	/	.
O/N=C(/C[n+]1cccc(Br)c1)c1ccc2ccccc2c1	/	.	/	/	/	.
C=CCn1c(=NC(=O)c2sc3ccccc3c2Cl)sc2cc(S(N)(=O)=O)ccc21	?	25µM	.	.	.	?
CC(C)CCNC(=O)c1ccc2c(c1)NC(=O)C(CS(=O)(=O)Cc1cccc(Br)c1)N2 (stereo unspecified)	/	?	/	?	/	.
COCCCn1c(=NC(=O)c2ccncc2)c(C#N)cc2c(=O)n3cccc(C)c3nc21	.	0.71µM	?	.	?	.
CN(C)c1ccc(/C=C/c2cc(/C=C/c3ccc(N(C)C)cc3)c3ccccc3n2)cc1	/	.	/	/	/	.
COc1ccccc1C1CN(Cc2cccc(OCCO)c2)Cc2ccccc2O1 (stereo unspecified)	/	/	/	/	/	.
O=C(CSc1nnnn1-c1cccnc1)Nc1ccccc1F	.	28.2µM	.	/	.	.
O=C(c1cccc(S(=O)(=O)N2CCc3ccccc3C2)c1)N1CCN(c2ccc(O)cc2)CC1	.	31.6µM	.	.	.	.
